From PubChem
An excerpt weighted towards active compounds, which were near 20% of everything screened.
Pf growth 48h – Primary qHTS for delayed death inhibitors of the malarial parasite plastid, 48 hour incubation | P. falciparum luciferase growth in erythrocytes, 48 h | actives 5.9% (n = 310,000) | Potency, µM (titrated, usually from 28.7 µM), inactives show at the top dose activity change, negative = inhibition, hits mostly inhibitors; further: potency means the concentration at half of the fitted maximal effect; on the % scale 0 is the no-effect control and ±100 the full control effect
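Compounds are pin-transferred into medium, infected erythrocytes (2% hematocrit, 0.1% parasitemia final) are added, and plates sit one parasite generation at 37 C in 5% CO2. Detection reagent is then added and luminescence measured.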
CHX counter – Cycloheximide Counterscreen for Small Molecule Inhibitors of Shiga Toxin; cell reporter, cycloheximide protein synthesis inhibition counterscreen; max response, %; actives 12% (n = 300,000); AID 2314, 2010; in the data active means max response mostly above about 13%, no sharp cut-off; inactive means mostly below about 14%; further: read at 38.3 µM for the half of the compounds with a filed dose; 0% is about no effect
Shiga inhibitor – A qHTS for Small Molecule Inhibitors of Shiga Toxin. inhibition, % at 38.7 µM. actives 9.2% (n = 290,000). Vero cells, Shiga toxin protein synthesis inhibition reporter; in the data active means inhibition mostly above about 28%, no sharp cut-off; inactive means mostly below about 43%; further: 0% is about no effect
Pf growth 96h – Primary qHTS for delayed death inhibitors of the malarial parasite plastid, 96 hour incubation; P. falciparum luciferase reporter growth, 96 h; Potency, µM (doses to about 28.7 µM), inactives show top-dose activity change, negative = inhibition, actives largely listed as inhibitors; actives 6.9% (n = 320,000); AID 504834, 2011; further: potency means the concentration at half of the fitted maximal effect; on the % scale 0 is the no-effect control and ±100 the full control effect
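Cell-based qHTS: luciferase-tagged P. falciparum in erythrocytes (2% hematocrit, 0.05% parasitemia final) incubated with compounds for 96 hours, 37 C, 5% CO2; luciferase detection reagent then added and luminescence measured.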
HCMV inh – qHTS Assay for inhibitors of the human cytomegalovirus (HCMV); HFF cells, HCMV-luciferase reporter, 72 h; stronger effect = lower value; activity change, negative = inhibition, % at 57.5 µM; actives 4.5% (n = 410,000); in the data active means activity change below about -60%; inconclusive means no clear call, values can overlap the other calls; inactive means above about -39%; further: on the % scale 0 is the no-effect control and ±100 the full control effect
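Two-dose cell screen: HFF monolayers treated with compounds and infected with luciferase-expressing HCMV at 1 PFU/cell, 72 h at 37C, then lysed for luciferase measurement.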
An asterisk follows results filed as active; ? = inconclusive; nt = not tested or not shown. Unless noted, the call rests on the fitted dose curve; in most records, active means well fitted inhibition curve with a large enough effect; inconclusive means small, poorly fitted or top-dose-only effect, or another doubt; inactive means no such curve, though single readings can be large or run the other way.

SMILES | Pf growth 48h | CHX counter | Shiga inhibitor | Pf growth 96h | HCMV inh
O=C(c1ccccc1F)N1CCCC(N2CCN(Cc3ccc4c(c3)OCO4)CC2)C1 (stereo not given) | nt | nt | nt | nt | -10
Cc1ccc(-c2nnc(-c3cc(C)on3)o2)cc1 | 188% | 39* | 59* | 239% | 65
COc1ccc(OC)c(NC(=O)CCCC(=O)NC2CCCCC2)c1 | 6% | 1 | -10 | ? | 1
O=S(=O)(Nc1ccc(-c2cn3c(n2)SCC3)cc1)c1cc(F)ccc1F | nt | nt | nt | nt | -14
CCCCNC(=S)Nc1ccc(F)cc1 | -24% | 0 | 12 | -28% | -21
O=C1OC(c2cccc3c(F)cccc23)c2ccccc21 (stereo not given) | nt | nt | nt | nt | -34
Cc1cc(C(=O)OCC(=O)Nc2ccccc2)c(C)o1 | 6% | 2 | 16 | 0% | -12
CCOc1ccc(S(=O)(=O)n2cc(F)c(=O)[nH]c2=O)cc1 | ? | 4 | -18 | 13µM* | 2
CCN(CC)S(=O)(=O)c1ccc(N2CCN(C)CC2)c(NC(=O)CSCC(=O)Nc2cccc(C)c2)c1 | 17µM* | nt | nt | ? | 1
COc1ccc(C)cc1NC(=O)COc1cc(=O)n(C)c2ccccc12 | nt | nt | nt | nt | -16
CCCN1CCCc2cc(CN)ccc21 | 1.7µM* | -6 | -13 | 43% | ?
Cc1cc(C)c(NC(=O)C2=COCCO2)c(C)c1 | 46% | nt | nt | 90% | -2
Cc1cc(C)nc(Nc2ccc(C)c([N+](=O)[O-])c2)n1 | 15% | 17* | 54* | 43% | -5
C#CCOCCOCCOCCNc1nc(N2CCN(C(=O)[C@H](C)n3cc(CCCN=C(N)N)nn3)CC2)nc(N2CCN(C(=O)[C@H](C)n3cc(CCCN=C(N)N)nn3)CC2)n1 | ? | -3 | -6 | 0.74µM* | 2
COc1ccc(Br)cc1CN(C)CC(=O)Nc1cccc(S(N)(=O)=O)c1 | 12% | -2 | -15 | -4% | -39
Cc1ccccc1C1=NC(C)(CC(=O)NCCOc2ccccc2)ON1C (stereo not given) | nt | nt | nt | nt | -8
CCN1CCN(CCCOc2ccc(-c3ccccc3)cc2)CC1 | -67% | 37* | 70* | 21% | 5
Cc1ccc(N2N=C(c3ccc(F)cc3)CC2c2ccco2)cc1 (stereo not given) | -15% | 30* | 46* | 21% | -5
CCOc1cccc(/C(O)=C2/C(=O)C(=O)N(Cc3cccnc3)C2c2ccco2)c1 (stereo not given) | -2% | 22* | 50 | ? | 31
COc1cccc(C2c3[nH]c4ccccc4c3CCN2Cc2cnc(C)s2)c1OC (stereo not given) | 2.3µM* | -3 | -2 | ? | -15
COc1ccc(-c2cc(-c3ccccc3)n3ncnc3n2)cc1 | -15% | -2 | -15 | 0% | 11
O=C(NC1CC(=O)N(c2ccccc2)C1)N1CCN(C(=O)c2ccco2)CC1 (stereo not given) | 6% | nt | nt | -12% | 1
COc1ccc(C(=O)NNC(=O)CSc2nnc(-c3ccc(O)cc3)n2C)cc1 | 12% | 2 | -4 | ? | -20
Cc1c(N=Nc2c(-c3ccc([N+](=O)[O-])cc3)[nH]n(C(N)=S)c2=O)cccc1[N+](=O)[O-] | 2% | 10 | -9 | ? | -96*
Cc1ccc(Cn2c(C)c(C(=O)NCc3ccc(Cl)c(Cl)c3)sc2=O)cc1 | nt | nt | nt | nt | -6
SMILES | Pf growth 48h | CHX counter | Shiga inhibitor | Pf growth 96h | HCMV inh
CCCCOc1ccc(/C=C2/Sc3ccccc3C2=O)cc1 | ? | 8 | 24 | 4% | 32
COc1ccc(NC(=O)c2ccc(CN3C(=O)CCn4nc(C)cc43)cc2)c(OC)c1 | nt | nt | nt | nt | -22
CCOc1ccc2oc(C(=O)O)c(C)c2c1 | 44% | 26* | 23 | 56% | -11
COc1ccc2oc(=O)c(C(=O)NCCc3c(C)[nH]c4ccc(Br)cc34)cc2c1 | nt | nt | nt | nt | -18
O=C(N[C@@H]1c2ccccc2CC[C@@H]1OCc1ccccc1)c1ccc(-c2ccccc2)cc1 | nt | nt | nt | nt | -11
COc1ccc(COc2cc(-c3cccc(OC)c3)nc3ccc(NC(=O)c4ccc(C)cc4)cc23)cc1 | ? | -6 | 7 | 3.3µM* | -30
c1ccc(-n2ncc3c(NCc4cccnc4)ncnc32)cc1 | 126% | 20* | 67 | 20% | 13
CCOc1cc(NC(=S)NCCCN2CCOCC2)c(OCC)cc1NC(=O)CC(C)C | 15% | -3 | -22 | 335% | -93*
COc1ccc(S(=O)(=O)N2CCCCC2)cc1NC(=O)Cc1sc(C)nc1-c1ccc(F)cc1 | 12µM* | nt | nt | ? | -65*
CC(C)OC(=O)c1ccc(N2C(=O)C3CC=CCC3C2=O)cc1 (stereo not given) | 14% | 20* | 19 | nt | 31
CN1CCN(S(=O)(=O)c2ccc(Cl)cc2)CC1 | -20% | 1 | nt | 1.9µM* | -10
O=C(CNc1cc(S(=O)(=O)N2CCOCC2)ccc1N1CCCC1)N1CCc2ccccc21 | 13µM* | 1 | -4 | ? | ?
FC(F)(F)c1ccccc1/C=N/N1CCN(Cc2ccccc2)CC1 | 82% | 36* | 109* | 21% | 23
O=C(CCCN1CCC(n2c(=O)[nH]c3ccccc32)CC1)c1ccc(F)cc1 | 0.81µM* | nt | nt | 10µM* | -24
COc1ccc(C(=O)N2CCCC(Nc3ccc(C(C)C)cc3)C2)c(OC)n1 (stereo not given) | -8% | 2 | -13 | -16% | -2
Cc1ccc(C(=O)Nc2ccc(N3CCN(C)CC3)cc2)cc1 | 68% | 34* | 56* | 0% | 107
Cc1ccccc1OCC(=O)N(CC(C)C)c1c(N)n(CC(C)C)c(=O)[nH]c1=O | -3% | 9 | -4 | ? | -23
CCOC(=O)C(N)CSC1CC(=O)N(c2ccc(OCC)cc2)C1=O (stereo not given) | ? | -1 | -4 | ? | 10
CC(=O)N1c2c(cc(Br)cc2S(=O)(=O)NCc2ccccc2Cl)CC1C (stereo not given) | nt | nt | nt | nt | -32
O=C(Nc1ccc(NC(=O)c2ccccc2Cl)nc1)c1ccco1 | -22% | 17* | 69* | 10% | -17
CC(=O)Nc1ccc2c(c1)OCCOCCOc1cc(NC(C)=O)ccc1OCCO2 | ? | -2 | -6 | ? | -10
C/C(=N\NC(=S)NC1CCCCC1)c1ccc(Cl)c(Cl)c1 | 2.3µM* | -1 | -2 | 4.1µM* | -14
COc1cc(C(=O)N2CCc3c([nH]c4ccccc34)C2c2ccc(F)cc2)cc(OC)c1OC (stereo not given) | nt | nt | nt | nt | 29
Cc1ccc(-c2nnn(CC(=O)N(CC(=O)NC3CCCC3)c3cccc(F)c3)n2)o1 | 4% | -5 | -3 | 3% | -85*
CCN(CC)C(=O)C1CCCN(C(=O)CCn2nnnc2CN2CCOCC2)C1 (stereo not given) | 4% | -3 | -12 | 9% | -19
